According to PubChem BioAssay AID463173 (ICCB-Longwood Screening Facility, Harvard Medical School, 2010):
The campaign covered roughly 52,000 compounds. About 4,300 (8.3%) were called active. Shown is part of a subset that was picked to be rich in actives. Unmarked numbers belong to inactive results. Cut-off read from the data, not from the text of the source: active = survival mostly below about 52% (no sharp cut-off); inactive = mostly above about 56%.

Each compound was assayed on DeltatarO mutant (assay: growth inhibition of S. aureus wild type versus tarO mutant, primary screen, teichoic acid synthesis inhibitors, RN4220, OD600 (AID 463173)). Conditions: OD600, 18 h, stronger effect = lower value, screened at 18.75 µg/mL (by protocol).
`COc1ccc2sc(C)[n+](CCO)c2c1` showed a survival of 81%.
With `Cc1ccc(-c2nc(SCC(=O)Nc3cc(C)on3)c3c(=O)n(C)c(=O)n(C)c3n2)cc1` the survival was 83%.
For `Cc1cccc(CNC(=O)c2ccc(Cn3c(=O)c4cccn4c4cccnc43)cc2)c1`, the survival was 48% (active).
With `COc1ccc(Cn2ccc3nc(C)c(C(=O)N4CCN(c5ccccc5)CC4)cc3c2=O)cc1` the survival was 85%.
Compound `Cc1ccc(-c2cn3c(n2)sc2cc(C(=O)NC4CCCCC4)ccc23)cc1` has a survival of 68%.
In the case of `CC(=O)Nc1ccc(-c2cc(C(=O)O)c3c(-c4ccccc4)[nH]nc3n2)cc1`, the survival is reported as 56%.
`COc1ccccc1-c1nnc(SCCOc2ccccc2C)o1` gave a survival of 73%.
With `Cc1ccc(C)c(N2CCN(C(=O)C3CCN(C(=O)c4cc5sccc5n4C)CC3)CC2)c1` the survival was 54%.
`CCC1CN(C(=O)N2CCC(C(=O)NCc3ccco3)CC2)c2ccccc2O1` (stereo not given) was tested, and the survival was 66%.
`COC(=O)C1=C(C)NC(=O)CC1c1ccccc1` (stereo not given) was tested, and the survival was 105%.
Compound `CCc1ccc(NC(=O)C2CCN(c3nnc(-n4c(C)ccc4C)s3)CC2)cc1` has a survival of 79%.
`Cc1ccc(NC(=O)Cn2nc(-c3ccncc3)ccc2=O)cc1Cl` showed a survival of 120%.
In the case of `CCCOc1ccccc1-c1nc(SCC(=O)c2ccccc2)n[nH]1`, the survival is reported as 109%.
`COc1ccc(-c2noc(COc3ccc(Br)cc3C)n2)cc1OC` was tested, and the survival was 33% (active).
Work on `CCC(Sc1nnc2c(n1)[nH]c1ccccc12)C(=O)Nc1ccccc1OC` (stereo not given) yielded a survival of 56%.
`O=C(O)/C=C/C(=O)Nc1nnc(-c2ccccc2F)s1` was tested, and the survival was 97%.
`Cc1ccn2c(Nc3ccc4c(c3)OCCO4)c(-c3ccc(C)o3)nc2c1` was tested, and the survival was 58% (active).
`CSc1ccc(CCNc2ncnc3onc(C)c23)cc1` was tested, and the survival was 98%.
With `Nc1nonc1C(=O)NCCNCc1cccc(Cl)c1Cl` the survival was 65%.
With `CCCn1c(CCC(=O)Nc2cc(OC)cc(OC)c2)nc2cccnc21` the survival was 78%.
Work on `CC(CCc1ccccc1)NC(=O)Cn1c(=O)nc(-c2ccccc2)c2ccccc21` (stereo not given) yielded a survival of 99%.
`Cc1cc(=O)n(Cc2ccccc2)c2c1c(C)nn2-c1ccccc1` gave a survival of 89%.
`O=c1c2sccc2n(Cc2cc(=O)n3ccccc3n2)c(=O)n1-c1cccc(C(F)(F)F)c1` was tested, and the survival was 52%.
`CCCCN(CCCC)CC(O)Cn1cc(/C=C/C(=O)c2ccccc2)c2ccccc21` (stereo not given) was tested, and the survival was 5% (active).
With `CCOC(=O)c1scc(-c2ccccc2)c1S(=O)(=O)Nc1ccc(N(C)C)cc1` the survival was 86%.
Compound `CN(Cc1ccccc1)c1ncnc2c1nnn2C` has a survival of 72%.
Compound `COc1ccc2nc(SCC(=O)NC3CCCCC3C)c(C#N)cc2c1` (stereo not given) has a survival of 89%.
`CCOc1ccc2oc(=O)cc(CN3CCN(c4ccc(OC)cc4)CC3)c2c1` showed a survival of 73%.
For `Cc1ccc(-n2c3c(cc(-c4nc(-c5ccc(Cl)cc5)cs4)c2=O)C(=O)CC(C)(C)C3)cc1`, the survival was 79%.
Work on `CCCCN1C(=O)C(O)(c2c[nH]c3ccccc23)c2cc(Br)ccc21` (stereo not given) yielded a survival of 50%.
Compound `CCc1ccccc1NC(=O)C1CCN(S(=O)(=O)c2cn(C)cn2)CC1` has a survival of 93%.
`Cc1ccc(Sc2c(C)nn(C(=O)c3ccc(Cl)cc3)c2C)cc1` was tested, and the survival was 19% (active).
In the case of `CNS(=O)(=O)c1cn(CC(=O)Nc2ccc(C)cc2C)cc1S(=O)(=O)NC`, the survival is reported as 117%.
With `Cc1cc(C)cc(NC(=O)C(=O)NCC(c2cccnc2)N2CCc3ccccc32)c1` (stereo not given) the survival was 43% (active).
Work on `COc1ccc(Br)cc1CNC(=O)CSc1n[nH]c(-c2ccccc2)n1` yielded a survival of 73%.
`Cc1cc(OC(C)C(=O)N2CCN(CCc3ccccn3)CC2)ccc1Cl` (stereo not given) was tested, and the survival was 68%.
Compound `CC(C)=NOC1=NS(=O)(=O)c2ccccc21` has a survival of 92%.
`COc1ccccc1Cc1nc2ccccc2nc1SCC(=O)N(C)c1ccc(F)cc1` was tested, and the survival was 83%.
In the case of `CC(=O)N1CCc2cc(Br)cc(S(=O)(=O)CCC(=O)Nc3ccc(C)cc3Cl)c21`, the survival is reported as 47% (active).
Work on `CC(C)CCOc1ccc(Cn2c(=O)oc3ccccc32)cc1` yielded a survival of 127%.
With `O=C(CSc1oc(-c2ccccc2)nc1S(=O)(=O)c1ccc(Cl)cc1)c1ccccc1` the survival was 44% (active).
In the case of `CCCSc1nnc2n(-c3cccc(C)c3)c(=O)c3c4c(sc3n12)CCCC4`, the survival is reported as 5% (active).
In the case of `COc1ccc(C)cc1NC(=O)c1cc(S(=O)(=O)N2CCC(C)CC2)ccc1F`, the survival is reported as 98%.
Work on `Cc1ccc(-n2nnnc2CNC(=O)c2ccccc2)cc1C` yielded a survival of 144%.
In the case of `COc1cc(OC)c(NC(=O)CN(C)S(=O)(=O)c2ccc3c(c2)CCCC(=O)N3)cc1Cl`, the survival is reported as 6% (active).
For `CCOC(=O)c1ccc(NC(=O)CCCc2nc(-c3ccccc3Cl)no2)cc1`, the survival was 36% (active).
Compound `CC(=O)Nc1ccc(NC(=O)c2cc(=O)c3ccccc3o2)cc1` has a survival of 59%.
Work on `O=C(Cn1c(-c2cccs2)cc2ccccc21)NCCCN1CCN(c2ccccc2F)CC1` yielded a survival of 69%.
With `COc1cccc(CNC(=O)Nc2ccc3c(c2)N(C)C(=O)c2ccccc2S3)c1` the survival was 42% (active).
Work on `COc1cccc(CNS(=O)(=O)c2ccc3c(c2)C(C(C)C)C(=O)N3)c1` (stereo not given) yielded a survival of 129%.
`CC(=O)N1CCc2c(sc3c2c(=O)n(-c2ccccc2)c(=O)n3CC(=O)Nc2ccccc2)C1` gave a survival of 91%.
With `O=C(CCn1c(=O)oc2ccccc21)n1c(=O)oc2ccccc21` the survival was 108%.
With `CCN(CCCNC(=O)c1cc2c(=O)n(C)c3ccccc3c2s1)c1ccccc1` the survival was 57%.
Work on `COc1ccc(NC(=O)c2ccco2)cc1NC(=O)COc1cc(C)ccc1C(C)C` yielded a survival of 63%.
For `COC(=O)c1ccc(NC(=O)c2cc3cc4ccc(OC)c(Cl)c4nc3s2)cc1`, the survival was 98%.
Work on `COc1cc(NC(=O)c2nc3cc(C)c(C)cc3n(C)c2=O)cc(OC)c1OC` yielded a survival of 94%.
In the case of `Cc1ccccc1C(=O)Nc1cccc(C(=O)OCc2cc(=O)n3ccsc3n2)c1`, the survival is reported as 72%.
For `Cn1c(=O)c2c(nc(SCC(=O)Nc3ccc(F)cc3)n2Cc2ccccc2)n(C)c1=O`, the survival was 89%.
For `Cc1ccc(NC(=O)CSc2cn(CC(=O)N3CCCC3)c3ccccc23)cc1Cl`, the survival was 84%.
For `CCN1CCN(C(=O)c2cnn(-c3ccc(F)cc3F)c2C2CCN(C(=O)OC(C)(C)C)CC2)CC1`, the survival was 86%.
Work on `O=S(=O)(c1ccccc1)N1CCC(n2cnc3ccccc32)CC1` yielded a survival of 78%.
`Cc1ccc(C)c(NC(=O)CN(C)S(=O)(=O)c2cccc3cccnc23)c1` gave a survival of 85%.
In the case of `CCc1ccc(NC(=O)Cn2ccn(Cc3ccccc3OC)c(=O)c2=O)cc1`, the survival is reported as 46% (active).
Work on `O=C1Nc2ccc(S(=O)(=O)Nc3ccccc3O)c3cccc1c23` yielded a survival of 62%.
For `CCc1ccc(NC(=O)CSc2ccccn2)cc1`, the survival was 89%.
With `COc1cc(OC)cc(C(=O)Nc2cccc(-c3cn4ccsc4n3)c2)c1` the survival was 6% (active).
In the case of `CCn1c(CC2C(=O)N(C)c3ccc(Br)cc32)nc2ccccc2c1=O` (stereo not given), the survival is reported as 70%.
Compound `CCOC(=O)c1ccc(NC(=O)c2cc(=O)c3cc(CC)ccc3o2)cc1` has a survival of 62%.
Compound `COc1ccc(N2CCN(C(=O)CCn3nc(C)c(S(=O)(=O)N4CCCC4)c3C)CC2)cc1` has a survival of 73%.
`Cc1oc(-c2ccc(Cl)cc2)nc1CN1CCCC(C(=O)NCCc2ccccc2)C1` (stereo not given) was tested, and the survival was 44% (active).
`COc1ccc(Br)cc1C(=O)Nc1ccc2oc(-c3cccnc3)nc2c1` was tested, and the survival was 117%.
`Cc1cccc(OCc2nc(C#N)c(NCc3ccccc3Cl)o2)c1` gave a survival of 53%.
`COc1ccc(C)cc1-n1cnc2cc(C(=O)NC3CCCC3)ccc21` showed a survival of 119%.
For `CCOc1ccc(Nc2c(S(=O)(=O)c3ccccc3)cnc3ccccc23)cc1`, the survival was 38% (active).
Work on `COc1ccc(NC(=O)CN2C(=O)C(c3ccccc3)=NC23CCC(C)CC3)cc1Cl` (stereo not given) yielded a survival of 73%.
In the case of `Cc1nn(-c2ccc(N3CCCC3)nn2)c(C)c1CCC(=O)NCc1ccccc1F`, the survival is reported as 82%.
With `CCOC(=O)c1c(Nc2cccc(C)c2)nnc(-c2ccccc2)c1-c1ccccc1` the survival was -4% (active).
In the case of `O=C(CN1C(=O)C2(SCC(=O)N2c2ccc(F)c(F)c2)c2ccccc21)Nc1ccccc1F` (stereo not given), the survival is reported as 94%.
In the case of `O=C(CN1C(=O)CCn2nc(-c3ccccc3)cc21)NCc1ccc(Cl)cc1`, the survival is reported as 0% (active).
Compound `CSc1nnc(NC(=O)c2cc(=O)c3cc(C)c(C)cc3o2)s1` has a survival of 52%.
`CCCc1ccc(OC(C)c2nc(-c3ccc(-n4cccc4)cc3)no2)cc1` (stereo not given) was tested, and the survival was 52% (active).
With `CCOC(=O)C(CC)Sc1ncnc2sc3c(c12)CCCC3` (stereo not given) the survival was -7% (active).
`COc1ccc(OCc2ccc(-c3nc(C#N)c(N4CCC(C)CC4)o3)o2)cc1` gave a survival of 54%.
Work on `Cc1c(C(=O)N(Cc2ccc(N(C)C)cc2)CC2CCCO2)oc2ccc(Br)cc12` (stereo not given) yielded a survival of 58%.
`Cc1ccc(CN(Cc2ccco2)c2cnc(S(C)(=O)=O)nc2C(=O)Nc2ccccc2Br)o1` showed a survival of 44%.
`CCSc1nnc(C2CCCN(C(=O)NCc3ccccc3)C2)n1C` (stereo not given) gave a survival of 84%.
`CCOC(=O)c1sc2ccccc2c1S(=O)(=O)N1CCN(c2cc(C)ccc2C)CC1` showed a survival of 100%.
Compound `Cc1ccc2c(c1)N(C(=O)N1CCC(C(=O)NCc3ccccc3F)CC1)CC(C)O2` (stereo not given) has a survival of 79%.
`Cc1ccc(N(C(=O)Cn2nnc(-c3ccc(C)o3)n2)C(C(=O)NC2CCCCC2)c2ccc(F)cc2)c(C)c1` (stereo not given) was tested, and the survival was 66%.
In the case of `COc1ccc(C(=O)/C=C/c2cn(CC(O)CN3CCc4ccccc43)c3ccccc23)cc1` (stereo not given), the survival is reported as 58%.
With `Cc1ccc2nc(N(Cc3cccnc3)C(=O)c3cccs3)sc2c1` the survival was 71%.
For `O=C(NCCc1ccccc1)c1cc(Sc2ccc(F)cc2F)nc2ccccc12`, the survival was 98%.
In the case of `CCc1nn2c(-c3ccccc3OC)ccnc2c1-c1ccccc1`, the survival is reported as 0% (active).
Work on `CCNC(=O)c1c(C)oc2ncn(C)c(=O)c12` yielded a survival of 91%.
`Cc1cccc(NC(c2ccccc2C)c2ccc3ccc(C)nc3c2O)n1` (stereo not given) was tested, and the survival was 0% (active).
